These results are taken from PubChem BioAssay (NCI).

This is part of a sample that, as a whole, favours compounds with a hit. Of some 79,000 tested, about 15% had one in any assay. Values without a mark were called inactive. Calls of active or inactive are those of the source. No stated cut-off is given here; in the data, active means growth inhibition above about 70%; inactive means the rest.

The experiment can be described thus: NCI Yeast Anticancer Drug Screen. Data for the cln2 rad14 strain (AID 165).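 Further: 0% = growth equal to vehicle treated cultures.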 As to conditions: S. cerevisiae cln2 rad14 strain, at 50.0 µM, stronger effect = higher value. An outline of the steps: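 cln2 rad14 yeast strain; compound exposure; growth inhibition read vs vehicle controls.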
As to `CCOC(=O)/C=C\n1c(=O)cc(C)c2ccccc21`, the growth inhibition was 18.4%.
For `C[n+]1cc(I)cc2ccccc21`, the growth inhibition was -0.2%.
As for `CC(=O)Oc1cc2oc([O-])c[n+]2c2ccccc12`, the growth inhibition is 5.45%.
For `N#CNc1ccccc1` the value was -8.8%; for `COC(O)C(=O)c1c2c(cc3c1CCC3)CCC2` (stereo not given), 12.3%; for `C=CCCCCCCCC(O)C1C[C@H](O)C(CCCCC)O1` (stereo not given in full), 1.15%.
As to `CCOC(=O)C1C(c2ccc(N(C)C)cc2)c2cc3c(cc2OC1(C)N1CCCC1)OCO3` (stereo not given), the growth inhibition was 14.3%.
In the case of `Cc1c2ccccc2nc(CSCCO)[n+]1[O-]`, the growth inhibition is -2.1%.
For `CNC(=O)/C=C/C1=CN2C(=O)c3ccc(C)c(O)c3NC(OC)C2C1` (stereo not given), the growth inhibition is 92.6% (active).
`COC(OC)C1(CCc2ccccc2)NC(=O)N(C)C1=O` (stereo not given): the growth inhibition is -19.9%.
With `ClC(Cl)C1OCCCO1`, the growth inhibition is -41.1%.
Then `OC(CN(C1CCCCC1)C1CCCCC1)c1ccnc2c(Cl)cc(Cl)cc12` (stereo not given), with 0.6%.
For `CC(=O)OC1CCC2(C)C(CCC3C2C(=O)C(Br)C2(C)C(C(C)=O)CCC32)C1` (stereo not given) the value was 16.9%.
For `CCCCSc1ccc2n(C)c(-c3ccc(/C=N\NC(=O)c4ccc(C(=O)N/N=C\c5ccc(-c6c[n+]7cc(SCCCC)ccc7n6C)cc5)cc4)cc3)c[n+]2c1` the value was -8.45%.
On to `O=C(O)c1c[nH]c(=O)[nH]c1=O.[Cu+2]`, for which the growth inhibition is -44.5%.
Regarding `COc1cccc2c1OC(=O)NC2O` (stereo not given), the growth inhibition was -13.5%.
For `COc1c(Cl)cc(Cl)c(C)c1C(C)C(=O)O` (stereo not given) the value was 16.3%; for `COc1ccc(NC(=O)Oc2ccc3c(C)cc(=O)oc3c2)c(OC)c1` (tested in a mixture with another compound), -19.7%; for `C(=N\N=C\c1ccccc1)/c1ccccc1`, -52.5%.
`COC(=O)C1CC(=O)N(C)c2sc(C)c(C)c2C1=O` (stereo not given): the growth inhibition was 36.5%.
For the compound `CC1CCCC(CCO)CC1` (stereo not given), the growth inhibition was 0.1%.
Then `CC(N)(C(=O)O)c1ccccc1` (stereo not given), with -25.2%; and `O=C1CC[C@@H](S(=O)(=O)c2ccccc2)[C@@H](/C=C/c2ccccc2)O1`, with -12.8%.
Regarding `CC(=O)/C(=C\c1ccccc1)C(=O)CCN(C)C`, the growth inhibition was 12.2%.
Then `CCN(CC)C(=O)c1ccc(C(C)C)cc1`, with 6.6%; and `O=[N+]([O-])c1ccc(OCCCCCBr)c(Cl)c1`, with -26.7%; and `O=[N+]([O-])c1cc(Br)cc2c1[nH]c1nc3ccc(C(F)(F)F)cc3nc12`, with 17.4%.
For `O=c1cc(NC(c2ccccc2)c2ccccc2)[nH]c(=O)[nH]1` the value was -10.4%.
Then `N#C[C@H](c1nc2ccccc2[nH]1)c1nc2ccccc2nc1Cl`, with 12.8%; and `CCN(CC)CCNC(=O)c1cn2c(ccc3sc4ccccc4c(=O)c32)n1`, with 38.3%.
`O=C(NCc1ccco1)Nc1ccccc1`: the growth inhibition is -36%.
Consider `CCO[C@H]1c2cc3c(cc2[C@@H](c2cc(OC)c(OC)c(OC)c2)[C@H]2C(=O)OC[C@@H]21)OCO3`, for which the growth inhibition is 28.7%.
Then `CC(C)/C=N\n1c(N)c(C#N)c(C#N)c1C(C)C`, with 5.95%; and `N#CCC(=O)NCCc1c[nH]c2ccccc12`, with -32.8%; and `CCOC(=O)C(C(=O)OCC)=C1c2ccccc2Oc2ccccc21`, with -17.6%.
For `N#CCCCCC12C3C(=O)N(c4ccccc4)C(=O)C3ON1O[C@@H]1C(=O)N(c3ccccc3)C(=O)[C@@H]12` (stereo not given in full) the value was 49.9%; for `O=C1c2ccccc2-c2nc(-c3ccncc3)cc3c2c1nc1ccccc13`, 11.1%.
For `COc1ccccc1C(=O)N(C)c1ccc(Cl)c(C(=O)OC(C)C)c1` the value was 37.7%; for `Cc1cn(CCCCCCCCCCCCOc2c3occc3cc3ccc(=O)oc23)c(=O)[nH]c1=O`, 23.2%; for `O=CNc1ccc(Br)cc1`, 0.7%.
